The list is not random: actives were taken first. Their share in the collection is about 9.9%.
KB-V1 cytotox = qHTS assay for MDR1-selective chemotherapeutics: Primary screen using the drug-selected MDR subline cells KB-V1. KB-V1 MDR cells viability, CellTiter-Glo, 72 h. Potency, µM (doses to about 46.1 µM), usual class: cytotoxic. 400,000 tested, 3.4% active; also: potency is read from the fitted curve at half-maximal effect; % is scaled to controls: 0 for no effect and ±100 for the full control effect; nearly all actives have a fitted effect of over 60% in size
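Cytotoxicity via CellTiter-Glo luminescence after 72 h compound exposure at 37 degrees C. Cells: drug-selected KB-V1 line, DMEM phenol-red free plus 10% FBS. Compounds tested at multiple concentrations; normalized data fitted to concentration-effect curves.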
SW480 rereplic = A quantitative high throughput screen for small molecules that induce DNA re-replication in SW480 colon adenocarcinoma cells; Potency, µM (titrated, usually from 46.1 µM), inactives show top-dose re-replication activation, actives largely listed as activators; SW480 DNA re-replication, Hoechst DNA content imaging, 48 h; 340,000 tested, 1.8% active; also: potency is read from the fitted curve at half-maximal effect; % of control where 0% means no effect; nearly all actives have a fitted effect of over 55% in size
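DNA re-replication was detected as more nuclei of elevated Hoechst intensity after 48 hr exposure to compound (23 nL pinned per well of 250 cells).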
KB-3-1 tox = qHTS assay for MDR1-selective chemotherapeutics: Primary screen using the parental adenocarcinoma cell KB-3-1; KB-3-1 viability, CellTiter-Glo ATP luminescence, 72 h; Potency, µM (highest dose often 46.1 µM), usual class: cytotoxic; 400,000 tested, 1.4% active; AID 1347075, 2019; also: potency is read from the fitted curve at half-maximal effect; % is scaled to controls: 0 for no effect and ±100 for the full control effect; nearly all actives have a fitted effect of over 60% in size
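KB-3-1 cells, DMEM (no phenol red) + 10% FBS; compound by pin transfer, 72 h, 37 °C. Readout: CellTiter-Glo luminescence after 10 min. Data normalized, curve-fitted.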
MCF10A rereplic = A quantitative high throughput screen for small molecules that induce DNA re-replication in MCF 10a normal breast cells | MCF 10A DNA re-replication, Hoechst nuclear intensity, 48 h | Potency, µM (top dose mostly 46.1 µM), without a hit: top-dose activity, positive = re-replication, most hits filed as activators | 350,000 tested, 2.9% active; also: potency is read from the fitted curve at half-maximal effect; % of control where 0% means no effect; nearly all actives have a fitted effect of over 50% in size
IL-1B inflam inh = qHTS for Inhibitors of Inflammasome Signaling: IL-1-beta AlphaLISA Primary Screen | activity change, % at 57.5 µM | THP-1 LPS/ATP IL-1B secretion, AlphaLISA, 16 h; active compounds read low | 360,000 tested, 4.7% active; in the data active = activity change below about -50%; inconclusive = mostly about -30% to -49%; also: % is scaled to controls: 0 for no effect and ±100 for the full control effect
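Secreted IL-1B measured by AlphaLISA bead assay after 16 h compound exposure of THP-1 cells; compounds (final up to 57.5 uM) added 1 h before LPS (250 ng/mL) and ATP (1.25 mM) stimulation; lower signal means less secretion.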
* marks the source's active call; other numbers are inactive results; i = inactive; ? = inconclusive; · = no result shown; ! = a repeat was not active. Unless noted, calls follow the shape of the dose curve; as a rule, active = well fitted curve in the direction sought with a large enough effect; inconclusive = small, poorly fitted or top-dose-only effect, or another doubt; inactive = no such curve, though single readings can be large; an effect the other way counts as inactive or inconclusive.

SMILES	KB-V1 cytotox	SW480 rereplic	KB-3-1 tox	MCF10A rereplic	IL-1B inflam inh
CN1C2=NCCN2C(=O)c2cc(Cl)ccc21	i	?	i	2.8%	-16.8
CC(=O)N1CCCc2cc(S(=O)(=O)N(C)CC(=O)Nc3cccc(C)c3C)ccc21	i	·	i	·	·
CCN(C(=O)CSc1nc(-c2cccs2)nc2ccccc12)C1CCS(=O)(=O)C1 (stereo not drawn)	i	15.7%	i	?	-93.2*
COc1ccc(NC(=O)c2sc3nc(-c4cc5ccc(OC)cc5oc4=O)[nH]c(=O)c3c2C)cc1	i	·	i	·	·
COc1ccc(-c2cc(C(F)(F)F)c(C#N)c(SCC(=O)Nc3ccc(C)cc3)n2)cc1	i	-1.8%	i	5.5%	41.3
COc1ccc(Cl)cc1NC(=O)C(=O)NCc1ccncc1	i	22.6%	i	1.4%	-52.2*
O=c1cc(-c2ccc(O)cc2)oc2c1ccc1ccccc12	i	11.3%	i	-1.5%	-59.2*
COc1cc2c(c(OC)c1OC)C(=O)CC2	i	-15.2%	i	-0.7%	10.7
CC1=[N+](C)c2c(ccc3cccnc23)C1(C)C	?	?	10.3µM*	?	-112.4*
N=c1n(CCCOc2ccccc2Cl)c2ccccc2n1CC(N)=O	i	?	?	20.3%	-102.3*
COc1ccc(/C=N/NC(=O)CNC(=O)c2ccc3c(c2)OCCO3)cc1OC	i	1.3%	i	8.2%	0.2
CCC(C)[C@H]1COCCS(=O)(=O)N1Cc1ccccc1 (stereo partly drawn)	i	-7.4%	i	?	-6.5
CC(C)CNC(=O)c1cccc(NC(=O)Cc2ccc(Cl)cc2)c1	5.8µM*	-126.8%	?	-72.4%	-3.2
O=C1CC(=O)N2N=C(c3ccc([N+](=O)[O-])cc3)SC2=N1	?	1.6%	i	-10.7%	5.4
COc1ccccc1NC(=O)c1cccc(NC(=O)c2ccco2)c1	i	-5.2%	i	1.3%	-21.8
Cc1cc(C(=O)C(=O)N(C)C)c(C)n1-c1ccc([N+](=O)[O-])cc1	i	-10.2%	i	-4.0%	0.0
Nc1nonc1-n1nnc(C(=O)N/N=C/C=C/c2ccccc2)c1CSC1=NCCS1	i	?	i	?	-89.8*
COc1ccc2c(c1)nc(N)n2Cc1ccccc1	i	3.9%	i	27.0%	-98.3*
COc1ccc(C(CNC(=O)c2[nH]c(C)c(C(C)=O)c2C)N2CCOCC2)cc1 (stereo not drawn)	i	-1.2%	i	21.3%	8.2
COCCNC(=S)Nc1ccc(N2CCOCC2)c(S(=O)(=O)Nc2ccccc2OC)c1	i	-3.1%	i	-0.4%	32.1
CCOc1ccccc1C(=O)N1CCN(c2cccc(Cl)c2)CC1	i	0.411µM*	i	?	44.8
CCOc1ccc(CCNc2nc3c(c(=O)n(C)c(=O)n3C)n2CC)cc1OCC	?	-0.9%	14.6µM*	0.5%	1.6
Cc1nn(C)cc1S(=O)(=O)Nc1ccc(C(F)(F)F)cc1	i	10.5%	i	-10.0%	20.6
c1ccc2c(c1)OCCOCCOCCOCCOc1ccccc1OCCOCCOCCO2	3.66µM*	?	25.9µM*	2.7%	-4.0
CCCCS(=O)CC(O)COc1ccc(C(C)(C)C)cc1 (stereo not drawn)	20.6µM*	2.1%	i	?	-11.8
SMILES	KB-V1 cytotox	SW480 rereplic	KB-3-1 tox	MCF10A rereplic	IL-1B inflam inh
COc1ccc(-c2nc3ccccc3nc2-c2ccccc2)cc1OC	i	-5.7%	i	?	-62.1*
CC(C)c1ccc(NC(=O)c2ccc(-c3ccnn3C)c3ccoc23)cc1	i	·	i	·	15.3
CCOC(=O)CSc1nc(C2CC2)nc2ccccc12	i	-7.3%	i	1.5%	3.8
CC(=O)/C(C#N)=C1\NC(=O)C(Cc2ccccc2C)S1 (stereo not drawn)	5.8µM*	3.8%	?	-7.5%	·
CCC(Nc1ccc(-c2nc(-c3ccco3)no2)cc1[N+](=O)[O-])c1ccccc1 (stereo not drawn)	i	·	i	·	·
O=S(=O)(NC(=NCc1ccccc1)c1ccc(F)cc1)c1ccc(Cl)cc1	?	-58.7%	i	0.731µM*	0.0
Cc1c(O)ccc(C(=O)CN2CCN(Cc3ccc4c(c3)OCO4)CC2)c1O	23.1µM*	-59.6%	i	3.2%	33.7
CNC(=O)c1nnsc1S(=O)(=O)c1ccc(Cl)cc1	i	1.03µM*	?	1.46µM*	-98.1*
Cc1cc(C)n(-c2nc(N(c3ccccc3)c3ccccc3)nc(-n3nc(C)cc3C)n2)n1	2.59µM*	17.3%	18.4µM*	?	-84.0*
O=C(CCC(=O)OCC(=O)c1cccc([N+](=O)[O-])c1)NC1CCCCC1	i	2.59µM*	i	3.0%	-10.3
Cc1ncoc1C(=O)Nc1ccc(Oc2ccccc2)cc1	18.4µM*	-11.5%	i	3.1%	20.8
COc1ccc(Cn2c(/C=C/c3ccccc3)nc3ccccc32)cc1	13µM*	?	?	?	-78.4*
NC(=O)c1ccc(-c2ccc(Br)cc2)o1	8.2µM*	-0.2%	8.2µM*	14.4%	-24.1
Cc1cc(C)c2c(ccc3ccccc32)n1	?	-5.5%	i	2.4%	1.1
CCc1ccc(C(=O)CN2C(=O)NC(C)(c3ccc(C)cc3)C2=O)cc1 (stereo not drawn)	i	-65.0%	i	-2.9%	-2.7
O=C(N/N=C/c1ccc(O)cc1)c1ccc(NC(=O)c2ccccc2Br)cc1	i	?	i	?	-22.6
O=C(N/N=C/c1ccccn1)c1ccc(Br)cc1	18.4µM*	?	i	?	-105.3*
O=C(CSc1n[nH]c(-c2ccncc2)n1)Nc1ccccc1	i	-14.6%	i	-11.5%	15.5
CCc1ccc(C(C(=O)NCc2ccc(OC)cc2)N(CCOC)C(=O)Cc2cccs2)cc1 (stereo not drawn)	?	18.8%	i	-15.8%	-54.9*
CCNc1nc2c(c(=O)n(C)c(=O)n2C)n1Cc1ccc(F)cc1	i	·	?	·	·
Cc1ccc(NC(=O)CCn2c(=S)oc3ccccc32)cc1F	i	2.3%	i	7.2%	7.1

High-throughput results as filed in PubChem.
